Among the data in PubChem BioAssay (EPA / NIEHS) are outcome and AC50 values, retold here.

Assay [1] addresses Transcription factor E2F1 (Homo sapiens) (UniProt Q01094). The assay can be described thus: ATG_E2F_CIS: Attagene CIS-FACTORIAL HepG2 Assay for human E2F Transcription Factor 1 (AID 2282935). As to conditions: HepG2 Attagene cis-reporter, E2F reporter RNA transcripts; actives raise or lower the signal. A digest of the protocol: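 Gain or loss of reporter transcript, fitted against DMSO, reflects E2F1-driven transcription. Transiently transfected HepG2 dosed 24 h before RNA isolation. Quantified by fluorescent RT-PCR products separated by capillary electrophoresis.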

Assay [2] is described as follows: ATG_E_Box_CIS: Attagene CIS-FACTORIAL HepG2 Assay for human Enhancer Box (E-box) (AID 2282936). As to conditions: HepG2 E-box cis-reporter transcription, actives raise or lower the signal. A digest of the protocol:
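E-box-driven reporter transcripts measured in transiently transfected HepG2 after 24 h exposure: RNA reverse-transcribed, PCR-amplified, fluorescently labelled, digested and resolved by capillary electrophoresis. Gain or loss relative to DMSO.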

The nature of assay [3]: ATG_M_61_CIS: Attagene CIS-FACTORIAL HepG2 Assay for M61 Transcription Factor (Internal Marker) (AID 2282937). As to conditions: HepG2 Attagene CIS-FACTORIAL M61 internal marker reporter; actives raise or lower the signal. A digest of the protocol: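 Human liver HepG2, transient MRTU transfection (cis promoter elements), 24 h compound. Total RNA → oligo(dT) RT → PCR → FAM label → HpaI → CE. Internal background marker; bidirectional fitting, DMSO = baseline.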

A short description of assay [4]: ATG_EGR_CIS: Attagene CIS-FACTORIAL HepG2 Assay for human Early Growth Response 1 (EGR1) (AID 2282938). As to conditions: HepG2 Attagene CIS-FACTORIAL EGR reporter mRNA; actives raise or lower the signal. In outline:
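Transient transfection of human HepG2 with multiple cis-regulated reporter units, chemical exposure 24 h, total RNA isolated. Reverse transcription, PCR, fluorescent labelling and capillary electrophoresis quantify reporter transcripts; activity fitted bidirectionally against DMSO.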

Assay [5] can be described thus: ATG_M_19_CIS: Attagene CIS-FACTORIAL HepG2 Assay for M19 Transcription Factor (Internal Marker) (AID 2282939). As to conditions: HepG2 Attagene CIS-FACTORIAL M19 internal marker reporter; actives raise or lower the signal. A digest of the protocol: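 Chemical-treated HepG2 (24 h) with MRTU constructs; reporter transcripts detected by fluorescent RT-PCR fragment analysis on capillary electrophoresis. Internal background marker, DMSO as baseline.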

Assay [6] can be described thus: ATG_ERE_CIS: Attagene CIS-FACTORIAL HepG2 Assay for Estrogen Response Element (ERE) (AID 2282940). The note with it: HepG2 ERE cis-reporter, Attagene RNA transcript; actives raise or lower the signal. In outline:
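Human liver cells (HepG2) bearing transiently transfected, promoter-regulated reporter units were exposed 24 h. Reporter mRNA induction was detected by capillary electrophoresis of labelled RT-PCR products and fitted bidirectionally to DMSO.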

Assay [7] in a line: ATG_Ets_CIS: Attagene CIS-FACTORIAL HepG2 Assay for human Erythroblast Transformation Specific (ETS) (AID 2282941). The note with it: HepG2 ETS cis-reporter transcription, actives raise or lower the signal. In outline:
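Endogenous transcription factor activity read as reporter mRNA via RT-PCR and capillary electrophoresis, with gain or loss fitted bidirectionally against DMSO. Human HepG2 liver cells, transiently transfected CIS reporter constructs, 24 h exposure.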

The target of assay [8] is Hepatocyte nuclear factor 3-beta (Homo sapiens) (UniProt Q9Y261). The assay is described as follows: ATG_FoxA2_CIS: Attagene CIS-FACTORIAL HepG2 Assay for human Forkhead box A2 (FOXA2) (AID 2282942). As to conditions: HepG2 cis-reporter transcription factor activity, 24 h; actives raise or lower the signal. A digest of the protocol: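 Transient MRTU transfection of HepG2 liver cells; 24 h treatment; total RNA → oligo(dT) RT → PCR → FAM primer extension → HpaI cut → CE. Bidirectional fit vs DMSO.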

The nature of assay [9]: ATG_FoxO_CIS: Attagene CIS-FACTORIAL HepG2 Assay for human Forkhead box O (FoxO) (AID 2282943). The note with it: HepG2 Attagene cis-reporter, FoxO element, mRNA; actives raise or lower the signal. A digest of the protocol:
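Endogenous transcription factor activity read from multiplexed cis-promoter reporter transcripts in transiently transfected HepG2, 24 h after dosing. Reporter RNA measured via RT-PCR plus capillary electrophoresis of FAM-labeled products; gain or loss relative to DMSO.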

A short description of assay [10]: ATG_GATA_CIS: Attagene CIS-FACTORIAL HepG2 Assay for human GATA Binding Protein (AID 2282944). The note with it: HepG2 GATA cis-element reporter, Attagene multiplex mRNA; actives raise or lower the signal. In outline: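 Transfected cis-reporter HepG2 cells were treated with chemicals for 24 hours. Total RNA was then converted to cDNA, amplified with reporter-specific primers and analysed by fluorescent capillary electrophoresis, using DMSO-treated wells as baseline.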

The AC50 is the concentration giving half of the maximal activity seen.

The source made the active and inactive calls. Rule for the calls: active = hit-call score of the fitted dose curve at least 0.9, where 1 is the maximum; inactive = score below 0.9.

Transcription factor E2F1 (Homo sapiens), sequence (Q01094 whole entry, looked up): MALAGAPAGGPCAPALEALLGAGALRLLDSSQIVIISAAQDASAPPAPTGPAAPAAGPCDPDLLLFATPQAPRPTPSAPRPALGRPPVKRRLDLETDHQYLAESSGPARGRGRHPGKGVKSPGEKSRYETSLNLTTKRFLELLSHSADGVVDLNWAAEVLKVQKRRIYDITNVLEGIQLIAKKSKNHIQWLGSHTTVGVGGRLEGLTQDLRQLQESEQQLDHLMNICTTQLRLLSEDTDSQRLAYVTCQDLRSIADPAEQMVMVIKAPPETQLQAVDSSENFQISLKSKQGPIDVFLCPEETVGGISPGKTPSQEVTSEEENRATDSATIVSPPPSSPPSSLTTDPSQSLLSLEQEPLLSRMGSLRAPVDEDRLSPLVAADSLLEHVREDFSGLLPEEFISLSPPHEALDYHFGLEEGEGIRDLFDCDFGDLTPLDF
Hepatocyte nuclear factor 3-beta (Homo sapiens), sequence (Q9Y261 whole entry, looked up): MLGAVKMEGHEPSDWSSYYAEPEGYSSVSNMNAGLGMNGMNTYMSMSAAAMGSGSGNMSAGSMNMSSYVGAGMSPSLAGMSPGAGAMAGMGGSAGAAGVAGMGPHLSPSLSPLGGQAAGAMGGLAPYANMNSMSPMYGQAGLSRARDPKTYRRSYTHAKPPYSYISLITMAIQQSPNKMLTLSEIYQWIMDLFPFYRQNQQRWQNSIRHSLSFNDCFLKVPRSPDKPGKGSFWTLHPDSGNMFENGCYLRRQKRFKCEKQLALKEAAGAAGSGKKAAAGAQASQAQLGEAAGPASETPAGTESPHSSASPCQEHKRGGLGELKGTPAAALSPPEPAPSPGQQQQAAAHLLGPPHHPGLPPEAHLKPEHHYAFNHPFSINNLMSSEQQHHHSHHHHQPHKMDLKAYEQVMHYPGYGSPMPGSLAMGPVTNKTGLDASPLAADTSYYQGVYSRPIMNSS

Turning to `Cc1ccccc1Cl`, the outcome in assay [1], in assay [2], in assay [3], in assay [4], in [5] and in assay [6] was inactive. In addition, the result in assay [7], in assay [8], in [9] and in assay [10] was inactive.
Take `O=c1c(O)c(-c2ccc(O)c(O)c2)oc2cc(O)cc(O)c12`: the outcome in assay [1], in [2], in assay [3], in assay [4], in assay [5] and in assay [7] was inactive. Also, the outcome in assay [8], in [9] and in assay [10] was inactive. Besides, the AC50 in assay [6] is 25.8 µM (active).
Turning to `CCCCc1ccc2c(n1)[C@@H](c1ccc(OC)cc1C[C@H](C)C(=O)O)[C@H](C(=O)O)[C@H]2c1ccc2c(c1)OCO2`, the molecule was called inactive in assay [1], in assay [2], in assay [3], in [4], in assay [5] and in [6]. In addition, the call in [7], in assay [8], in assay [9] and in [10] was inactive.
Consider `CCCCCCC(=O)OCC`, for which the call in assay [1], in assay [2], in [3], in assay [4], in assay [5] and in assay [7] was inactive. The call in assay [8], in assay [9] and in assay [10] was inactive. The AC50 in [6] is 34.7 µM (active).
Consider `CCCCOC(=O)CCCCCCCCC(=O)OCCCC`, for which the result in assay [1], in assay [3], in [4], in assay [5], in assay [6] and in assay [7] was inactive. In addition, the result in [8], in assay [9] and in assay [10] was inactive. Further, in assay [2], the AC50 was 142 µM (active).
Consider `C1CCC(SSC2CCCCC2)CC1`, for which the outcome in [1], in assay [2], in [3], in assay [4], in assay [5] and in assay [7] was inactive. Besides, the molecule was called inactive in assay [8], in [9] and in assay [10]. The AC50 in assay [6] was 56.7 µM (active).
On to `OC[C@@H](O)[C@@H](O)[C@H](O)[C@H](O)CO`, for which the result in assay [1], in assay [2], in assay [3], in [4], in [5] and in [6] was inactive. Besides, the molecule was called inactive in assay [7], in assay [8], in assay [9] and in [10].
On to `Cc1ccc(C)c(C)c1`, for which the molecule was classed as inactive in assay [1], in assay [2], in [3], in [4], in assay [5] and in assay [6]. Further, the outcome in assay [7], in assay [8], in assay [9] and in assay [10] was inactive.
As to `Cc1c(C(=O)O)c(O)cc2c1C(=O)c1c(O)c([C@@H]3O[C@H](CO)[C@@H](O)[C@H](O)[C@H]3O)c(O)c(O)c1C2=O`, the result in [1], in assay [2], in [3], in assay [4], in assay [5] and in assay [6] was inactive. Also, the outcome in assay [7], in assay [8], in assay [9] and in assay [10] was inactive.
In the case of `Oc1ccc2c(c1)OC[C@@H](N1CCC(O)(c3ccc(F)cc3)CC1)[C@H]2O`, the outcome in assay [1], in assay [2], in assay [3], in assay [5], in [6] and in assay [7] was inactive. Further, the call in assay [8], in assay [9] and in assay [10] was inactive. In assay [4], the AC50 is 50 µM (active).
As to `CC(=O)OCCOCCOCCOC(C)=O`, the molecule was classed as inactive in assay [1], in assay [2], in [3], in [4], in assay [5] and in [6]. The outcome in assay [7], in assay [8], in assay [9] and in [10] was inactive.
With `Cc1oc(-c2ccccc2)nc1CCOc1cccc2c1ccn2CCC(=O)O`, the outcome in [1], in assay [2], in [3], in [4], in assay [5] and in assay [7] was inactive. Moreover, the molecule was classed as inactive in [9] and in assay [10]. In addition, the AC50 in [6] was 0.066 µM (active); in assay [8], 1.86 µM (active).
For `CCCCCCCCCCCCCCCCCC(=O)O`, the molecule was classed as inactive in [1], in [2], in assay [3], in [4], in assay [5] and in [7]. The call in assay [8], in [9] and in [10] was inactive. For the same molecule, the AC50 in [6] is 2.75 µM (active).
On to `O=C(O)Cc1ccccc1Nc1c(Cl)cccc1Cl`, for which the outcome in assay [1], in [3], in assay [4], in assay [5], in assay [6] and in [7] was inactive. Besides, the result in assay [8], in [9] and in assay [10] was inactive. Moreover, the AC50 in assay [2] is 176 µM (active).
Consider `CCc1c(C(=O)NN2CCCCC2)nn(-c2ccc(Cl)cc2Cl)c1-c1ccc(Br)cc1`, for which the result in assay [1], in assay [2], in [3], in assay [5], in assay [7] and in [8] was inactive. The call in [9] and in [10] was inactive. Moreover, the concentration at half-maximal activity (AC50) in assay [4] is 3.12 µM (active); in assay [6], 6.06 µM (active).
Regarding `FC(F)(F)C(F)(F)C(F)(F)C(F)(F)C(F)(F)C(F)(F)CCI`, the call in [1], in assay [2], in assay [3], in assay [4], in [5] and in assay [6] was inactive. Moreover, the molecule was classed as inactive in assay [7], in assay [8], in assay [9] and in [10].
On to `NCC1(Cc2noc(=O)[nH]2)CCCCC1`, for which the molecule was classed as inactive in assay [1], in assay [2], in assay [3], in assay [4], in assay [5] and in assay [6]. Moreover, the result in assay [7], in [8], in [9] and in [10] was inactive.
As to `NC(=O)Cn1c(=O)cc(CCN2CCN(c3nccc4sccc34)CC2)c2ccc(F)cc21`, the molecule was classed as inactive in assay [1], in [2], in assay [3], in assay [4], in [5] and in assay [6]. The result in assay [7], in assay [8], in assay [9] and in [10] was inactive.
With `Cc1ccc(C)c(O)c1C`, the result in assay [1], in [2], in assay [3], in assay [4], in [5] and in assay [6] was inactive. Besides, the molecule was called inactive in assay [7], in assay [8], in assay [9] and in [10].
As for `Nc1ccccc1N`, the molecule was classed as inactive in assay [1], in assay [2], in assay [3], in [5], in [6] and in [7]. Further, the result in assay [8], in [9] and in assay [10] was inactive. In addition, the AC50 in [4] was 53.8 µM (active).
As for `O=[N+]([O-])C(CO)(CO)CO`, the molecule was classed as inactive in assay [1], in assay [2], in [3], in assay [4], in assay [5] and in assay [6]. The outcome in [7], in [8], in assay [9] and in assay [10] was inactive.
As for `CNC(=O)[C@H]1O[C@@H](n2cnc3c(NCc4cc(Cl)ccc4OCc4cc(C)no4)ncnc32)[C@H](O)[C@@H]1N`, the result in [1], in [2], in [3], in assay [4], in [5] and in [6] was inactive. For the same molecule, the molecule was called inactive in assay [7], in assay [8], in assay [9] and in [10].
